In ChEMBL document CHEMBL4888484, “Replenishing the malaria drug discovery pipeline: Screening and hit evaluation of the MMV Hit Generation Library 1 (HGL1) against asexual blood stage Plasmodium falciparum ,using a nano luciferase reporter read-out” (2022):
Among all 4,800 compounds or so, about 410 (8.5%) showed an effect of 50% or more. The full list was thinned out, with strong results kept by preference.

test system: Plasmodium falciparum; experiment: Confirmatory screen in NF54 pLDH assay, in single point, at 2uM, 72h; type: functional, Erythrocyte; details: timepoint 72 hour

SMILES | % Inhibition [%]
O=C(Nc1nncs1)c1cccc(C(=O)Nc2nncs2)n1 | 64
COc1cc(N2CCn3c(nc4ccccc43)C2)ccc1NC(=O)c1ccc(C)cc1 | -23
CCN(C(=O)[C@H]1CCN(C)[C@@H](C)C1)C1CCCC1 | 11
Cc1ccccc1N1CCN(C(=O)c2ccc3ncccc3c2)CC1 | 9
CCOC(=O)C1CCN(C(=O)c2nc(-c3ccc(N4CCCC4)nc3)no2)CC1 | 12
O=C1NS(=O)(=O)c2cc(N3CCN(Cc4ccccc4)CC3)ccc21 | 8
COc1ccccc1NC(=O)c1cnn2c3c(cnc12)CCCCC3 | 3
CCNC(=O)NCCOC(=O)Cc1cc(Cl)cc2c1OCC2 | -1
CC[C@H]1Cn2c(C(=O)NCc3ccc4c(c3)OCO4)cc3c(Cl)ccc(c32)O1 | -10
O=C(N[C@H]1CCCc2occc21)c1ccco1 | 7
COc1ccc(CN2CC(C)OC3(CCOC3)C2)cc1Cl (stereo not given) | 6
COc1cc2c(cc1CNc1nc(N)nc3c1CCNCC3)CCC2 | 11
Cc1ccc(N2C[C@@H](c3nnc(NC(=O)Cc4ccc(Cl)cc4)o3)CC2=O)cc1 | -18
COc1cc(Br)cc(C#N)c1O | 9
COc1nc(NC[C@H]2CCCN2C(C)C)ncc1F | 83
O=c1[nH]nc2c(N3CC[C@H](NCc4ccc(F)cc4)C3)nccn12 | 11
Cc1ccc(C(=O)Nc2c(C(N)=O)sc3nc(C(F)F)cc(C4CC4)c23)cc1 | -9
Cc1noc(Cn2c(=O)c3ccccc3n(CC(=O)Nc3cccc(Cl)c3C)c2=O)n1 | 2
Cc1ccccc1N1C2=CCCCCN2C[C@]1(O)c1ccc(Br)cc1 | 14
COc1ccc(NC(=O)c2cc3c(C)nn(-c4ccccc4)c3s2)cn1 | 9
O=C(NC1CCCC1)c1n[nH]c(=O)c2ccccc12 | 7
CC1CCCCC1NC(=O)CN1CCN(Cc2cccc(Cl)c2)C1=O (stereo not given) | -4
NC(=O)c1nnn2c1C(=O)N[C@H](c1ccc(Cl)cc1)C2 | -13
O=C(NCCCN1CCOCC1)c1ccc(-c2cnc(NC3CCCCC3)nc2)cc1 | -15
CN(C)c1nc(CN2CCC[C@H](c3n[nH]c(-c4ccccc4)n3)C2)ns1 | 2
Cc1cc(F)ccc1-n1ccc(C(=O)N(C[C@H]2CCOC2)C2CC2)n1 | -12
C[C@H](NC(c1ccccc1)c1ccccc1)c1nnc(-c2cccs2)o1 | 7
CCc1ccc(CS(=O)(=O)NC(=O)c2cn3ccnc3s2)cc1 | 4
Nc1ccnc(OCc2ccccc2)n1 | -16
O=C(NCC1(Cc2ccccc2)CCC1)N(CCO)C1CC1 | -1
